Rows were chosen to be rich in hits. Some 5.7% of all compounds tested hit in one or more screens of this group.
KB-3-1 tox – KB-3-1 parental cell cytotoxicity; KB-3-1 viability, CellTiter-Glo ATP luminescence, 72 h; Potency, µM (titrated, usually from 46.1 µM), actives largely listed as cytotoxic; 400,000 compounds, 1.4% hits; AID 1347075; note: nearly all actives have a fitted effect of over 60% in size
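Cytotoxicity measured as CellTiter-Glo luminescence after 72 h at 37 C. Compound titrations were pinned onto drug-naive KB-3-1 parental adenocarcinoma cells grown in DMEM with 10% FBS, and normalized data fitted to concentration-response curves.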
HT1080 IDH1KD tx – kills HT-1080 cells with IDH1 knockdown. Potency, µM (titrated, usually from 46.1 µM), inactives show at the highest dose activity, negative = toxicity, hits mostly cytotoxic. HT-1080 IDH1 knockdown viability, ATP luminescence, 48 h. 360,000 compounds, 2% hits;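 note: 0% = DMSO wells and -100% = cell-free medium wells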
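% activity derives from luminescence (CellTiter-Glo), normalised to DMSO and no-cell wells. HT-1080-IDH1KD cells, 750/well, had 48 h compound exposure at 37 °C.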
KB-V1 cytotox – kills drug-selected multidrug resistant KB-V1 cells; Potency, µM (doses to about 46.1 µM), most hits filed as cytotoxic; KB-V1 MDR cells viability, CellTiter-Glo, 72 h; 400,000 compounds, 3.4% hits; note: nearly all actives have a fitted effect of over 60% in size
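Following 72 h at 37 degrees C with compound, KB-V1 cell viability was read by CellTiter-Glo luminescence, medium being phenol-red-free DMEM plus 10% FBS; concentration-response parameters came from normalized, curve-fitted qHTS data.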
HT1080NT lethal – kills 2HG-producing HT-1080-NT fibrosarcoma cells; HT-1080-NT fibrosarcoma viability, CellTiter-Glo ATP luminescence, 48 h; Potency, µM (titrated, usually from 46.1 µM), inactives show top-dose activity, negative = less viability, actives largely listed as cytotoxic; 360,000 compounds, 1.6% hits; AID 686970;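 note: NT is the 2HG producing partner of a matched IDH1 knockdown line; 0% = DMSO-treated cells and -100% = media-only wells without cells; nearly all actives have a fitted effect of over 55% in size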
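Compounds were tested in concentration-response format on HT-1080-NT cells for 48 hours at 37 degrees C. Cell viability came from CellTiter-Glo luminescence; curves were classified by r2, response magnitude and activity.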
The depositor's hits bear a star; i = inactive; ? = inconclusive; nt = no result given. Calls come from the whole dose curve; as a rule, active = well fitted curve in the direction sought with a large enough effect; inconclusive = small, poorly fitted or top-dose-only effect, or another doubt; inactive = no such curve, though single readings can be large; an effect the other way counts as inactive or inconclusive. Unless noted, % is set by controls: 0 for no effect and ±100 for the full control effect; potency is the fitted concentration of half-maximal effect.

SMILES	KB-3-1 tox	HT1080 IDH1KD tx	KB-V1 cytotox	HT1080NT lethal
COc1ccc(OC)c(-c2nnc(NC(=O)Nc3ccc4ccccc4c3)s2)c1	i	nt	i	nt
CCC(C(=O)NC1CCCCC1)n1nc(C)c2sc3ccccc3c2c1=O (configuration not stated)	i	nt	i	nt
Cc1ccc2nc(CS)[nH]c2c1	i	nt	i	nt
COc1ccc(N2CCN(CC(=O)Nc3cccc(S(=O)(=O)N4CCOCC4)c3)CC2)cc1	?	-1.2%	10.3µM*	-4.6%
O=C(Nc1nc(-c2ccccc2)c(-c2ccccc2)s1)c1ccc(S(=O)(=O)N2CCCC2)cc1	?	7.1%	4.11µM*	6.7%
CC(C)OP(=O)(OC(C)C)C(Nc1ccccc1)c1ccc2c(c1)OCO2 (configuration not stated)	i	-3.1%	i	-0.5%
CC(=O)c1cccc(OCC(O)CNCCc2ccc(Cl)cc2)c1 (configuration not stated)	i	-23.0%	i	-0.8%
CCOc1ccc(NC(=O)Cc2coc3ccc(C)cc23)cc1	i	nt	i	nt
Cn1nc(C(F)(F)F)c(C(=O)Nc2ccc(F)cc2F)c1Sc1cccc(Cl)c1	i	?	16.4µM*	-4.0%
COc1ccc(/C(C)=N/NC(=O)c2nnn(-c3nonc3N)c2CN(C)c2ccccc2)cc1	i	-7.3%	i	-4.1%
CCn1nnc(NC(=O)C(C)Oc2ccc(Cl)cc2Cl)n1 (configuration not stated)	i	-3.5%	18.4µM*	-16.3%
Cc1ccccc1NC(=O)c1ccc(N/N=C/c2ccccc2O)c([N+](=O)[O-])c1	i	-5.5%	i	-5.5%
O=C(/C=C\c1ccco1)Nc1cc([N+](=O)[O-])ccc1F	4.11µM*	?	1.16µM*	1.46µM*
COc1ccc(N2CCN(C(=O)CCNC(=O)Cn3ccc4ccccc4c3=O)CC2)cc1	i	5.4%	i	-11.6%
Cc1cccc2cc(CN(Cc3nnnn3C3CCCCC3)C3CCCC3)c3nnnn3c12	?	9.0%	20.6µM*	15.9%
Cc1ccc(N=Nc2c(N)nn(-c3ccccc3)c2N)cc1	?	9.2µM*	6.51µM*	10.3µM*
Cc1ccc(O)c(C(=O)c2cnc3c(c2)CN(C)C(=O)N3)c1	?	?	7.94µM*	?
CCc1ccc2c(c1)c1nc(C)sc1n2CC(=O)OC	i	2.1%	i	2.5%
CCOc1ccccc1NC(=O)CCC(=O)Nc1ccccc1OCC	i	-0.5%	i	1.2%
COc1ccc(-c2csc(N(CCCN(C)C)C(=O)c3cccs3)n2)cc1	i	11.2µM*	7.31µM*	12.6µM*
CCCC(=O)Nc1nc2ccc(OC)cc2s1	i	-0.4%	i	2.6%
C=CCN(CC=C)C(=S)NC(=O)c1ccc(-c2ccccc2)cc1	?	-21.6%	5.8µM*	1.8%
COc1ccc2c(CNCCc3cccs3)c(C(=O)O)n(Cc3ccccc3)c2c1	i	nt	i	nt
COCCn1c(C(C)C)nc2sc3ccccc3c(=O)c2c1=O	i	-0.3%	16.4µM*	8.8%
CCc1sc(-c2cc3cccc(OC)c3oc2=O)nc1-c1cc(C)ccc1C	i	nt	?	nt
SMILES	KB-3-1 tox	HT1080 IDH1KD tx	KB-V1 cytotox	HT1080NT lethal
Cc1ccc2nc3n(c(=O)c2c1)-c1cc2ccccc2cc1C(=O)NC3Cc1ccccc1 (configuration not stated)	?	14.6µM*	?	?
O=C(Cn1cnc2c(nnn2Cc2ccc(F)cc2)c1=O)NCc1ccc(F)cc1	?	18.4µM*	i	?
CCc1noc(C)c1C(=O)N1CC(C)SC1=Nc1ccc(Cl)cc1 (configuration not stated)	i	-5.5%	16.4µM*	-8.9%
C=Cc1ccc(Cn2c(=O)cc(C)c3c(C)nn(C)c32)cc1	?	nt	i	nt
COc1cc(NCCCCC(C)N)c2nccc(C)c2c1 (configuration not stated)	5.17µM*	?	?	?
COc1ccc(-c2nnc(SCC(=O)Nc3ccc(C)c(Cl)c3)nc2-c2ccc(OC)c(OC)c2)cc1OC	i	nt	i	nt
O=C(O)C1=C[C@@H](c2ccc(C(F)(F)F)cc2)C[C@@H](OCc2ccc(CO)cc2)O1	i	15.3%	18.4µM*	16.2%
COC(=O)CC1Oc2ccccc2-n2cc(-c3ccc(Cl)cc3)nc21 (configuration not stated)	i	nt	i	nt
C/C(=N\NC(=O)c1ccccc1-n1cccc1)c1ccccn1	10.3µM*	?	i	?
O=S(=O)(c1ccc(NC(=S)N/N=C/c2c3ccccc3cc3ccccc23)cc1)N1CCOCC1	3.66µM*	?	?	?
Cc1ccc(C)c(NS(=O)(=O)c2ccc3c(c2)NC(=O)CCS3)c1	i	-15.1%	i	-23.2%
C/C(=N\NC(=O)CCCNc1ccc(C)cc1)c1ccccn1	i	?	6.51µM*	-4.3%
O=C(Nc1cccc(C(F)(F)F)c1)N(Cc1ccc(Cl)cc1)CC(O)C(F)(F)F (configuration not stated)	?	18.4µM*	?	16.4µM*
CCN1CCN(CCCNC(=O)c2cc3sccc3n2CC)CC1	i	-0.6%	i	0.0%
Cc1ccc(Nc2nc(N)c3ccccc3n2)cc1Cl	i	-0.3%	i	-4.4%
CN(CC(=O)Nc1ccc(OC(F)(F)F)cc1)C(=O)c1ccccc1SCC(=O)N1CCCC1	16.4µM*	-1.4%	7.31µM*	1.9%
Cc1cccc(C)c1NC(=O)CCSCCc1ccccn1	i	nt	i	nt
O=C(Nc1ccc(-c2nc3ccc(NC(=O)c4cccs4)cc3[nH]2)cc1)c1cccs1	6.51µM*	nt	i	nt
C/C(=N\Nc1nc(C)cc(-c2ccccc2)n1)c1ccc(O)cc1	i	-14.3%	?	10.3µM*
CSc1ccc(C(=O)C2CCCN(S(=O)(=O)N(C)C)C2)cc1 (configuration not stated)	?	-7.4%	20.6µM*	-5.6%
CCOC(=O)CNC(c1ccccc1)c1cc(Br)ccc1NC(=O)c1ccc(Cl)cc1 (configuration not stated)	i	nt	?	nt

Screens: PubChem BioAssay, National Center for Advancing Translational Sciences (NCATS)
